# PMC9911399, “Two distinct binding modes provide the RNA-binding protein RbFox with extraordinary sequence specificity”
# Positions count from the first letter of the chain named. The full ranking holds about 16,000 sequences; the median of “ka relative to ugcaugu” is about 0.096, and the highest 2% start at about 0.35. The list comes from a sample in which the highest values are over-represented; it also holds similar and randomly drawn sequences.
# T1: RBFOX1 RRM RbFoxmut (Fox-RRM*) (Homo sapiens, UniProt Q9NWB1 109-208, R118D;E147R;N151S;E152T)
# T1 sequence: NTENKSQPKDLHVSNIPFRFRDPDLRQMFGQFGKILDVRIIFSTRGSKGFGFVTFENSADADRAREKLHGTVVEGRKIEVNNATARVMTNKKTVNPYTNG
# B1: GGUCGGG (DNA:RNA)
# RNA: GGGAGACCGGAAUUCAGAUUGUCCGGUCGGGUUAAAUCCCGUCGUAGCCACCA
# DNA 1: CAATCTGAATTCCGGTCTCCC
# DNA 2: TGGTGGCTACGACGGGATT
# B2: GGGACGG (DNA:RNA)
# RNA: B1 RNA with U27G, C28A, G29C
# DNA 1: CAATCTGAATTCCGGTCTCCC
# DNA 2: TGGTGGCTACGACGGGATT
# B3: CGGUUUG (DNA:RNA)
# RNA: B1 RNA with G25C, U27G, C28U, G29U, G30U
# DNA 1: CAATCTGAATTCCGGTCTCCC
# DNA 2: TGGTGGCTACGACGGGATT
# B4: GUCCGGU (DNA:RNA)
# RNA: B1 RNA with G26U, U27C, G31U
# DNA 1: CAATCTGAATTCCGGTCTCCC
# DNA 2: TGGTGGCTACGACGGGATT
# B5: GGUUUUU (DNA:RNA)
# RNA: B1 RNA with C28U, G29U, G30U, G31U
# DNA 1: CAATCTGAATTCCGGTCTCCC
# DNA 2: TGGTGGCTACGACGGGATT
# B6: GGUUUGU (DNA:RNA)
# RNA: B1 RNA with C28U, G29U, G31U
# DNA 1: CAATCTGAATTCCGGTCTCCC
# DNA 2: TGGTGGCTACGACGGGATT
# B7: GGUUUUG (DNA:RNA)
# RNA: B1 RNA with C28U, G29U, G30U
# DNA 1: CAATCTGAATTCCGGTCTCCC
# DNA 2: TGGTGGCTACGACGGGATT
# B8: GGUUUGG (DNA:RNA)
# RNA: B1 RNA with C28U, G29U
# DNA 1: CAATCTGAATTCCGGTCTCCC
# DNA 2: TGGTGGCTACGACGGGATT
# B9: UACCCGA (DNA:RNA)
# RNA: B1 RNA with G25U, G26A, U27C, G29C, G31A
# DNA 1: CAATCTGAATTCCGGTCTCCC
# DNA 2: TGGTGGCTACGACGGGATT
# B10: GGUCCCA (DNA:RNA)
# RNA: B1 RNA with G29C, G30C, G31A
# DNA 1: CAATCTGAATTCCGGTCTCCC
# DNA 2: TGGTGGCTACGACGGGATT
# B11: GGAGCAG (DNA:RNA)
# RNA: B1 RNA with U27A, C28G, G29C, G30A
# DNA 1: CAATCTGAATTCCGGTCTCCC
# DNA 2: TGGTGGCTACGACGGGATT
# B12: UAAAUGC (DNA:RNA)
# RNA: B1 RNA with G25U, G26A, U27A, C28A, G29U, G31C
# DNA 1: CAATCTGAATTCCGGTCTCCC
# DNA 2: TGGTGGCTACGACGGGATT
# B13: GCAAUGC (DNA:RNA)
# RNA: B1 RNA with G26C, U27A, C28A, G29U, G31C
# DNA 1: CAATCTGAATTCCGGTCTCCC
# DNA 2: TGGTGGCTACGACGGGATT
# B14: UGAAUGC (DNA:RNA)
# RNA: B1 RNA with G25U, U27A, C28A, G29U, G31C
# DNA 1: CAATCTGAATTCCGGTCTCCC
# DNA 2: TGGTGGCTACGACGGGATT
# B15: GAUGCUU (DNA:RNA)
# RNA: B1 RNA with G26A, C28G, G29C, G30U, G31U
# DNA 1: CAATCTGAATTCCGGTCTCCC
# DNA 2: TGGTGGCTACGACGGGATT
# B16: GAAUUGC (DNA:RNA)
# RNA: B1 RNA with G26A, U27A, C28U, G29U, G31C
# DNA 1: CAATCTGAATTCCGGTCTCCC
# DNA 2: TGGTGGCTACGACGGGATT
# B17: GGAAUGC (DNA:RNA)
# RNA: B1 RNA with U27A, C28A, G29U, G31C
# DNA 1: CAATCTGAATTCCGGTCTCCC
# DNA 2: TGGTGGCTACGACGGGATT
# B18: GAAAUGC (DNA:RNA)
# RNA: B1 RNA with G26A, U27A, C28A, G29U, G31C
# DNA 1: CAATCTGAATTCCGGTCTCCC
# DNA 2: TGGTGGCTACGACGGGATT
# B19: CGAAUGC (DNA:RNA)
# RNA: B1 RNA with G25C, U27A, C28A, G29U, G31C
# DNA 1: CAATCTGAATTCCGGTCTCCC
# DNA 2: TGGTGGCTACGACGGGATT
# B20: GAUUGCU (DNA:RNA)
# RNA: B1 RNA with G26A, C28U, G30C, G31U
# DNA 1: CAATCTGAATTCCGGTCTCCC
# DNA 2: TGGTGGCTACGACGGGATT
# B21: GAAUGCU (DNA:RNA)
# RNA: B1 RNA with G26A, U27A, C28U, G30C, G31U
# DNA 1: CAATCTGAATTCCGGTCTCCC
# DNA 2: TGGTGGCTACGACGGGATT
# B22: GUAAUGC (DNA:RNA)
# RNA: B1 RNA with G26U, U27A, C28A, G29U, G31C
# DNA 1: CAATCTGAATTCCGGTCTCCC
# DNA 2: TGGTGGCTACGACGGGATT
# B23: UUAAUGC (DNA:RNA)
# RNA: B1 RNA with G25U, G26U, U27A, C28A, G29U, G31C
# DNA 1: CAATCTGAATTCCGGTCTCCC
# DNA 2: TGGTGGCTACGACGGGATT
# Molecular target: T1, RBFOX1 RRM RbFoxmut (Fox-RRM*)
# Test: EMSA; HiTS-Eq, 1 nM pool, 10 min; buffer printed only for the single-RNA assays: 10 mM Tris pH 7.5, 150 mM NaCl, 3.4 mM EDTA, 0.001% NP-40, 30 C
# Settings: tags: His6 N-terminal (pET28a); label: 5' 32P
# In short: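 A pool of RNA with 7 randomized nucleotides, 5′-radiolabelled and with DNA-annealed flanks, was equilibrated at 1 nM for 10 min in 50 µL with purified RbFox RRM, wild type or mutant, across increasing protein concentrations. Free RNA was separated by 8% native PAGE, excised, reverse-transcribed, barcoded by PCR and sequenced. Relative association constants were obtained from read-count changes of each RNA species versus the control reaction and normalised to the cognate motif.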
row,Binder,binding signal
1,B1,0.0602 KA relative to UGCAUGU
2,B2,0.0996 KA relative to UGCAUGU
3,B3,0.633 KA relative to UGCAUGU
4,B4,0.132 KA relative to UGCAUGU
5,B5,0.056 KA relative to UGCAUGU
6,B6,0.366 KA relative to UGCAUGU
7,B7,0.191 KA relative to UGCAUGU
8,B8,0.277 KA relative to UGCAUGU
9,B9,0.066 KA relative to UGCAUGU
10,B10,0.0504 KA relative to UGCAUGU
11,B11,0.0829 KA relative to UGCAUGU
12,B12,0.0677 KA relative to UGCAUGU
13,B13,0.0545 KA relative to UGCAUGU
14,B14,0.485 KA relative to UGCAUGU
15,B15,0.0831 KA relative to UGCAUGU
16,B16,0.119 KA relative to UGCAUGU
17,B17,0.686 KA relative to UGCAUGU
18,B18,0.072 KA relative to UGCAUGU
19,B19,0.856 KA relative to UGCAUGU
20,B20,0.141 KA relative to UGCAUGU
21,B21,0.634 KA relative to UGCAUGU
22,B22,0.127 KA relative to UGCAUGU
23,B23,0.118 KA relative to UGCAUGU
